Among the data in PubChem BioAssay AID449762 (Southern Research Specialized Biocontainment Screening …, 2010) are inhibition values, retold here.

Out of some 330,000 compounds screened, about 1,900 (0.58%) were called active. Not shown: some 4% with an inconclusive outcome. Cut-off read from the data, not from the text of the source: inconclusive = inhibition above about 70% without an active follow-up result; inactive = below that. A selection follows. Measured potencies and affinities stand elsewhere.

A short description of this experiment: M. tuberculosis growth inhibition, HTS (AID 449762).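 Note: bacterial growth assessed after seven days of incubation.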 As to conditions: M. tuberculosis H37Rv growth inhibition, 7H9 media; at 25 µM; hits give high values.
On to `COc1ccc(S(=O)(=O)Nc2c3ccccc3nc(=O)n2-c2ccccc2)cc1`, for which the inhibition – broadly, the drop in the measured response relative to a control, in per cent – was 5.16% (inactive). The value for `O=C1CCC(C(=O)N(Cc2cccs2)C2(C(=O)NC3CCCCC3)CCCCC2)N1` (centres undefined) was 1.48% (inactive); that for `O=C1C=C(c2ccc(Oc3ccccc3)cc2)C[C@@H](c2ccc(F)cc2)C1` was 24.8% (inactive).

In the case of `CCOc1ccc(OCCCC(=O)Nc2cc(Cl)ccc2-n2cncn2)cc1`, the inhibition was 9.23% (inactive). The value for `N#CC(C#N)=C1CCc2ccccc2N1` was -3.11% (inactive); that for `O=C(NCCO)/C(=C\c1ccc([N+](=O)[O-])o1)NC(=O)c1ccccc1` was 59% (inactive); that for `CCCCOC(=O)/C(=C\c1ccc([N+](=O)[O-])o1)NC(=O)c1ccccc1` was -4.98% (inactive). The value for `COc1ccc(C2C(C(=O)Nc3ccccn3)=C(C)Nc3ncnn32)c(OC)c1` (centres undefined) was -4.42% (inactive); that for `COc1ccc(OC)c(-c2csc(NC(=O)CSc3ccccc3)n2)c1` was -4.32% (inactive); that for `COc1ccc(CC(=O)Nc2ccc(S(=O)(=O)Nc3onc(C)c3C)cc2)cc1OC` was 5.55% (inactive).

Turning to `COc1ccc(NC(=O)COC(=O)CCCc2c[nH]c3ccccc23)cc1`, the inhibition was 37.6% (inactive). The value for `COc1ccc(C2NN=C(c3c[nH]c4ccccc34)C2O)cc1` (centres undefined) was 4.48% (inactive); that for `O=C(COC(=O)c1ccc2c(c1)C(=O)N(CCc1ccccc1)C2=O)Nc1ccc(OC(F)F)cc1` was -2.61% (inactive); that for `CCC(CO)(C(=O)OC1C[N+]2(C)CCC1CC2)c1ccccc1` (centres undefined) was -13.2% (inactive). `OCCN1CCN(Cc2cc(Cl)c3cccnc3c2O)CC1`: the inhibition was 6.31% (inactive). The value for `CCOC(=O)N1CCN(Cc2ccc(O)c3ncccc23)CC1` was 55.4% (inactive); that for `CC(=O)Nc1ccc(S(=O)(=O)NCCc2c[nH]c3ccc(C)cc23)cc1` was 0.51% (inactive).

Turning to `COc1ccc(CNC(=O)[C@@H]2CC=C[C@@H]3CCN(Cc4ccc(Cl)c(Cl)c4)C(=O)[C@@H]32)cc1`, the inhibition is 18.4% (inactive). The value for `COc1ccc(OCCCCN(C)Cc2ccccc2)cc1` was 13.7% (inactive). As to `O=C(NNC(=S)Nc1ccccc1)c1ccncc1`, the inhibition is 7.24% (inactive).

With `COc1cccc(C2c3[nH]c4ccccc4c3CCN2Cc2cccn2-c2ncccn2)c1` (centres undefined), the inhibition is 2.06% (inactive). The value for `CCOc1ccc(C2c3[nH]c4ccccc4c3CCN2Cc2cccn2-c2ncccn2)cc1` (centres undefined) was 67.7% (inactive). The value for `Cc1ccc(CNC(=O)CSCc2cccc(F)c2)cc1` was 12.3% (inactive); that for `CNC(=S)N/N=C/c1c(C)nn(-c2ccc(F)cc2)c1Cl` was 6.49% (inactive); that for `CC1=C(C)CC(C(=O)Nc2nccs2)C(C(=O)O)C1` (centres undefined) was -4.95% (inactive). Turning to `S=c1nccc(-c2ccc3c(c2)CCO3)[nH]1`, the inhibition was 3.97% (inactive). The value for `S=c1nccc(-c2ccc(Cl)cc2)[nH]1` was 54.5% (inactive); that for `COc1ccc(C2C(C#N)=C(N)Oc3cc(C)n(Cc4ccncc4)c(=O)c32)cc1` (centres undefined) was -7.68% (inactive). The value for `O=C(CCn1cnc2ccccc2c1=O)Nc1ccc2c(c1)OCCO2` was -3.32% (inactive). The value for `CCN(CC)c1ccc2c(C)c(Cl)c(=O)oc2c1` was -3.19% (inactive); that for `CCN(CC)c1ccc2c(Cl)cc(=O)oc2c1` was 5.83% (inactive).

Regarding `Cc1nc(C)c(C(=O)OCC(=O)NCc2ccccc2Cl)s1`, the inhibition was 3.01% (inactive).

For the compound `CCOC(=O)c1cnc2ccc(OCC)cc2c1N1CCN(C)CC1`, the inhibition was 4.95% (inactive). On to `CCOC(=O)c1cnc2ccc(OCC)cc2c1N1CCN(c2ccccc2OC)CC1`, for which the inhibition is 63.7% (inactive).

Turning to `C=CCN(CC(=O)NCc1ccccc1)C(=O)c1csnn1`, the inhibition is -1.06% (inactive).

As to `O=C(O)C1CC=CCC1C(=O)NCCCN1CCCC1=O` (centres undefined), the inhibition was -30.3% (inactive). The value for `O=[N+]([O-])c1ccc(-[n+]2c(-c3ccccc3)cc(-c3ccccc3)cc2-c2ccccc2)cc1` was 8.42% (inactive). Regarding `Cc1ccc(-c2cc(-c3ccc(C)cc3)[n+](-c3ccc(C(=O)O)cc3)c(-c3ccc(C)cc3)c2)cc1`, the inhibition is 6.26% (inactive). As for `O=C(O)c1ccc(-[n+]2c(-c3ccccc3)cc(-c3ccccc3)cc2-c2ccccc2)cc1`, the inhibition was -13.1% (inactive).

Turning to `O=C([O-])c1ccc(-[n+]2c(-c3ccccc3)cc(-c3ccccc3)cc2-c2ccccc2)cc1`, the inhibition was 55.9% (inactive). As to `O=[N+]([O-])c1ccc2nc(-[n+]3c(-c4ccccc4)cc(-c4ccccc4)cc3-c3ccccc3)[nH]c2c1`, the inhibition was 27.2% (inactive). The value for `Cc1ccc(-c2cc(-c3ccccc3)cc(-c3ccccc3)[n+]2-c2ccc(C(=O)O)cc2)cc1` was -6.06% (inactive).

Consider `CC(C)(C)OC(=O)[C@H](Cc1ccccc1)NC(=O)c1nc[nH]c1C(=O)N[C@@H](CCCCN)C(=O)OC(C)(C)C`, for which the inhibition is -1.19% (inactive). The value for `CC(Cc1ccco1)NC(=O)c1ccc(C(F)(F)F)cc1` (centres undefined) was 4.71% (inactive); that for `COc1ccc(Cl)cc1NC(=O)NCCN1CCNC1=O` was 0.11% (inactive). The value for `COc1ccc(/C(N)=N/OC(=O)CCCc2ccccc2)cc1OC` was 14.8% (inactive); that for `O=C(O)c1cccc(NC(=O)c2cc(S(=O)(=O)N3CCOCC3)cs2)c1` was -7.54% (inactive). Turning to `CCOC(=O)N1CCC(N(CCN(C)C)C(=S)Nc2ccccc2OCC)CC1`, the inhibition is 7.57% (inactive). The value for `CC1CCC(NCc2ccco2)CC1` (centres undefined) was -0.39% (inactive). The value for `CCC1=C(OC(=O)N(CC)CC)N2C(=O)OC(=NCCc3c[nH]c4ccccc34)[C@]2(Cc2ccccc2)[C@H]2C1=CC[C@H]1C(=O)N(CC)C(=O)[C@H]12` was -7.04% (inactive). The value for `CCC1=C(OC(=O)N(CC)CC)N2C(=O)OC(=NCCc3c[nH]c4ccccc34)[C@]2(Cc2ccccc2)[C@H]2C1=CC[C@H]1C(=O)N(C)C(=O)[C@H]12` was 68.8% (inactive); that for `O=C(NCC1CCCO1)C(=O)N/N=C/c1c(F)cccc1Cl` (centres undefined) was 5.59% (inactive); that for `NC(N)=Nc1nc2ccccc2o1` was 4.74% (inactive). On to `CCCCN(C(=O)c1cnccn1)c1c(N)n(CCC)c(=O)[nH]c1=O`, for which the inhibition was -6.33% (inactive). `CCC(=O)c1ccc(OCC(O)CN2CCN(c3ccccn3)CC2)cc1` (centres undefined): the inhibition was 4.67% (inactive).

As for `N#Cc1ccc(OCC(O)CN2CCN(CC(O)COc3ccc(C#N)cc3)CC2)cc1` (centres undefined), the inhibition is -5.84% (inactive).

`CCC(=O)c1ccc(OCC(O)CN2CCN(c3ccc(F)cc3)CC2)cc1` (centres undefined): the inhibition is -1.98% (inactive). The value for `OC(CN1CCN(c2ncc(C(F)(F)F)cc2Cl)CC1)c1ccccc1` (centres undefined) was 32.4% (inactive). For `O=[N+]([O-])c1cc([N+](=O)[O-])c(Oc2cc(F)ccc2F)cc1NN1CCCCC1`, the inhibition was 5.39% (inactive). The value for `O=C(NCCc1ccccc1)C(=O)c1cn(CC(=O)N2CCCC2)c2ccccc12` was -0.08% (inactive); that for `COc1cc(NC(=O)c2cccnc2SC)cc(OC)c1OC` was -4.5% (inactive); that for `Cc1cccc(NC(=O)c2nc[nH]c2C(=O)N(C)Cc2ccccc2)c1` was 27.5% (inactive). As to `COc1cc(OC)cc(C(=O)N[C@H](C(=O)NC23CC4CC(CC(C4)C2)C3)C(C)C)c1`, the inhibition was -8.25% (inactive). For the compound `CCCCCN(C(=O)CCC(=O)OCCOc1cccc(C)c1)c1c(N)n(CCCC)c(=O)[nH]c1=O`, the inhibition was 44.3% (inactive).

For the compound `CCOc1cc(Cl)c(NC(C)=O)cc1OCC`, the inhibition was -1.54% (inactive). In the case of `CCOc1cc(NC(=S)Nc2ccc(Cl)cc2)c(OCC)cc1NC(C)=O`, the inhibition was -3.61% (inactive).

In the case of `CC(=O)c1cccc(NC(=O)C(C)OC(=O)c2ccc(Br)o2)c1` (centres undefined), the inhibition is 4.17% (inactive).

As to `CCOC(=O)C1CCN(c2cc3c(cc2NC(=O)c2ccccc2F)n(C)c(=O)n3C)CC1`, the inhibition was 4.71% (inactive). In the case of `CCOC(=O)C1CCN(c2cc3c(cc2NC(=O)c2ccccc2)n(C)c(=O)n3C)CC1`, the inhibition was -3.19% (inactive). The value for `CCc1ccc(NC(=O)C2C3C=CC(C4CC34)C2C(=O)O)cc1` (centres undefined) was 4.87% (inactive); that for `CCCCCCNC(=O)C(=O)NCCc1ccc(Cl)cc1` was -8.55% (inactive); that for `CCCCCc1ccc(CC(=O)O)cc1` was -9.58% (inactive). The value for `NS(=O)(=O)c1cc(C(=O)OC2CCOC2=O)ccc1Cl` (centres undefined) was -0.59% (inactive); that for `N/C(=N\OC(=O)c1ccc2c(c1)OCO2)c1ccc([N+](=O)[O-])cc1` was 0.35% (inactive); that for `CS(=O)(=O)O/N=C1\CCCCC1c1ccc([N+](=O)[O-])cc1[N+](=O)[O-]` (centres undefined) was 11.2% (inactive). The value for `CCN(CC)CCNc1ncnc2c1sc1nc(N3CCOCC3)c3c(c12)CCCC3` was 13.5% (inactive). As to `COc1ncnc2c1sc1nc(-c3ccccc3)c3c(c12)CCCC3`, the inhibition is 2.95% (inactive).

With `Cc1nc(-c2c(C(=O)NNC(=O)Nc3c(C)cccc3C)noc2C)cs1`, the inhibition was -5.09% (inactive). The value for `COc1ccc(OC)c(C(=O)NC2CC(C)(C)Cc3c2cnn3-c2ccccc2)c1` (centres undefined) was 12.2% (inactive); that for `CC(C)CC(=O)Nc1cccc(NC(=O)c2ccccc2Cl)c1` was 0.24% (inactive). Regarding `COc1ccc(CSc2nc3ccccc3c(=O)[nH]2)cc1F`, the inhibition is 2.06% (inactive). The value for `Cn1cc(C=C2C(=O)NC(=O)NC2=O)c2ccccc21` was -7.12% (inactive); that for `COc1ccc(N2C(=O)NC(=O)/C(=C\c3cn(C)c4ccccc34)C2=O)cc1` was 3.04% (inactive). With `COC(=O)c1ccc(C(c2c(N)n(CC(C)C)c(=O)[nH]c2=O)N2CCN(c3ccccc3)CC2)cc1` (centres undefined), the inhibition is 7.1% (inactive). The value for `CCOC(=O)CC(=O)CSc1nnc2c(n1)[nH]c1ccccc12` was 7.32% (inactive); that for `COc1ccc(C2CC(c3c(Cl)cccc3Cl)n3nc(N)nc3N2)cc1` (centres undefined) was -4.95% (inactive); that for `Cc1cc(C)nc(NC(=S)NC(=O)c2ccccc2)n1` was -0.74% (inactive). The value for `O=C(C1CCC(CNc2c(N3CCCCC3)c(=O)c2=O)CC1)N1CCCC1` (centres undefined) was -1.43% (inactive); that for `CC1CCN(C(=O)C2CCC(CNc3c(N4CCCCC4)c(=O)c3=O)CC2)CC1` (centres undefined) was -6.49% (inactive).
